The source of these data is PMC5540273 (PLoS ONE, 2017).

For orientation: Kd means the concentration at which binding is half-saturated. High values mean lower affinity, low ones higher affinity.

Each structure is given as a SMILES string.
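Also: kd values determined as follow-up on hits from a single-replicate KINOMEscan panel screen.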

The first assay concerns BRSK2.
In turn, `COc1cccc(NC(=O)Nc2ccc(C)c(-c3ccc(C(=O)Nc4ccncc4)cc3)c2)c1` [GSK1398474] showed a Kd above 10 µM.
For the compound `Cc1ccccc1Cn1ccn2c(=O)cc(N3CCOCC3)nc12` [GSK2269905], the Kd is above 10 µM.
Same read-out and setting: the result for `COc1ccc(-c2coc3ccc(-c4nnc(C)o4)cc23)cc1` reads above 10 µM; that for `O=c1cc(N2CCOCC2)nc2n(Cc3ccccc3F)ccn12` [GSK2297428], above 10 µM.
The compound `c1ccc(-c2ccnc3[nH]ccc23)cc1` [SB-693578] gave a Kd above 10 µM.

For the next assay, the system named is BUB1.
For the compound `Fc1ccc(-c2nc[nH]c2-c2ccncc2)cc1` [SB-217360], the affinity, expressed as Kd, was 0.89 µM.
`COc1cc2ncnc(Nc3cccc(Br)c3)c2cc1OC.Cl` [GI230329]: the Kd stood at 0.13 µM.
On the same count and under the same terms, the result for `CSc1ccc(-c2nc3n(c2-c2ccncc2)CCC3)cc1` [SKF-105561] reads 0.26 µM; that for `COc1ccc2cc(-c3nc(-c4ccccc4C(C)C)[nH]c3-c3ccncc3)ccc2c1` [SB-660566], 0.47 µM.
`CCCCc1nn2ncccc2c1-c1ccnc(NC2CC2)n1` [GW684374] came in with a Kd of 3.3 µM.
Same read-out and setting: the result for `CS(=O)(=O)Cc1ccc(Nc2nccc(-c3c(-c4cccc(NC(=O)C5CCCCC5)c4)nn4ncccc34)n2)cc1` [GSK350559] reads 0.029 µM.

For the next assay, the system named is CAMK2A.
`Cc1ccc(NC(=O)c2ccc(Cl)cc2)cc1-c1ccc(C(=O)Nc2ccncc2)cc1` [GSK1398467] gave a Kd above 10 µM.
As to `CNc1nc(-c2ccc3c(N)n[nH]c3c2)cc(N2C[C@@H](C(=O)Nc3ccccc3)CC[C@H]2C)n1` [GSK2298859], the Kd is above 10 µM.
For the compound `O=C(Nc1n[nH]c2nc(-c3cccs3)c(Br)cc12)C1CC1` [SB-735297], the Kd is above 10 µM.
`COC(=O)c1cccc(NC(=O)NC2CCN(c3ccnc(Nc4ccc(OC)cc4)n3)C2)c1` (stereo not drawn) [GSK1379746] gave a Kd above 10 µM.

Another assay concerns CAMK2B.
`Cc1ccc(NC(=O)c2ccc(Cl)cc2)cc1-c1ccc(C(=O)Nc2ccncc2)cc1` [GSK1398467] gave a Kd above 10 µM.
Compound `CNc1nc(-c2ccc3c(N)n[nH]c3c2)cc(N2C[C@@H](C(=O)Nc3ccccc3)CC[C@H]2C)n1` [GSK2298859] came in with a Kd above 10 µM.
The same measure, in the same setting: the result for `O=C(Nc1n[nH]c2nc(-c3cccs3)c(Br)cc12)C1CC1` [SB-735297] reads above 10 µM; that for `COC(=O)c1cccc(NC(=O)NC2CCN(c3ccnc(Nc4ccc(OC)cc4)n3)C2)c1` (stereo not drawn) [GSK1379746], above 10 µM.

The test system of the next assay is T1, CDC2L5.
T1 construct: gene CDK13
Consider `CCn1c(-c2c(N)noc2C)nc2cnccc21` [SB-737856], for which the Kd is above 10 µM.
The same measure, in the same setting: with `COc1ccc(CSc2nnc(-c3ccc4c(c3)CCO4)o2)cc1` the figure was above 10 µM.
In the case of `CCn1c(-c2ccccc2)nc2cnccc21` [SB-733416], the Kd is above 10 µM.

Another assay deals with T2, CDK11.
T2 construct: gene CDK19
On to `Nc1ncnc2occ(-c3ccc4c(c3)CCN4C(=O)Cc3cc(F)ccc3F)c12` [GSK2645446], for which the Kd turned out to be 1.1 µM.
The compound `CC(=O)c1cccc(NC(=O)NC2CCN(c3ccnc(Nc4ccc(F)cc4)n3)C2)c1` (stereo not drawn) [GSK1379710] showed a Kd of 2 µM.
On the same count and under the same terms, the result for `O=c1cc(N2CCOCC2)nc2n(Cc3cccc(Cl)c3Cl)c3ccccc3n12` [GSK2299009] reads above 10 µM.
The same measure, in the same setting: with `Cc1cnc(N)c(/C=C/c2cncc(C(=O)NCCc3ccc(Cl)cc3Cl)c2)c1.Cl` [GSK190937] the figure was 0.41 µM.

The next assay deals with CDK4-cyclinD1.
With `CC(C)c1ccc(O)cc1Nc1ccnc2ccc(C(F)(F)F)cc12` [GW482059], the Kd was above 10 µM.
The same measure, in the same setting: the result for `CC(=O)c1c(C)c2cnc(Nc3ccc(N4CCNCC4)cn3)nc2n(C2CCCC2)c1=O` reads 0.0013 µM; that for `CC(=O)c1c(C)c2cnc(Nc3ccn(C)n3)nc2n(C2CCCC2)c1=O`, 0.023 µM.

In another assay the test system is CDK4-cyclinD3.
For `CC(=O)c1c(C)c2cnc(Nc3ccc(N4CCNCC4)cn3)nc2n(C2CCCC2)c1=O`, the Kd is 0.00062 µM.
Still for that read-out and setting: with `CC(=O)c1c(C)c2cnc(Nc3ccn(C)n3)nc2n(C2CCCC2)c1=O` the figure was 0.0099 µM.
In the case of `CCc1ccc(-c2ccc3c(c2)-c2n[nH]cc2S(=O)(=O)N3C)cc1`, the Kd is above 10 µM.

The subject of a further assay is CDK4.
The compound `COc1nccc(-c2c(-c3ccc(F)cc3)ncn2CCCN2CCOCC2)n1` [SB-282852] came in with a Kd above 10 µM.
The same measure, in the same setting: with `O=C(Nc1n[nH]c2cc(-c3ccsc3)ccc12)C1CC1` [SB-732932] the figure was above 10 µM.
For `O=C1NC(=O)C(c2ccc(Cl)cc2)=C1Nc1cccc(Cl)c1` [SB-317651], the Kd was above 10 µM.
The same measure, in the same setting: with `CNc1nc(-c2ccc3c(N)n[nH]c3c2)cc(N2C[C@@H](C(=O)NC3CCCCC3)OC[C@H]2C)n1` [GSK2375584] the figure was above 10 µM.
